According to PubChem BioAssay AID1445 (SRMLSC, 2008):
The campaign covered roughly 220,000 compounds. About 910 (0.41%) were called active.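 Rule for the calls: active = primary inhibition above the hit cutoff, then over 50% inhibition at one or more dose response concentrations (cut at about 23% in these data, passing the limit was not always enough); inconclusive = conflicting primary data, or primary hits not chosen for dose response; inactive = low primary inhibition, or under 50% at every dose.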 For the sample, actives were picked, then their nearest neighbours and some compounds at random. Potency and affinity values are given separately.

What follows are compounds tested against Aminopeptidase N (Plasmodium falciparum (isolate 3D7)) (UniProt O96935) (assay: P. falciparum M1AAP inhibitors, biochemical, fluorogenic H-Leu-NHMec substrate, 1536-well (AID 1445;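 note: plate controls were DMSO full reaction for no effect and no enzyme background for full effect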)). Conditions: recombinant M1AAP, H-Leu-NHMec fluorogenic kinetic assay; at 30 µM, hits give high values unless noted.
Aminopeptidase N (Plasmodium falciparum (isolate 3D7)), sequence (O96935 whole entry, looked up): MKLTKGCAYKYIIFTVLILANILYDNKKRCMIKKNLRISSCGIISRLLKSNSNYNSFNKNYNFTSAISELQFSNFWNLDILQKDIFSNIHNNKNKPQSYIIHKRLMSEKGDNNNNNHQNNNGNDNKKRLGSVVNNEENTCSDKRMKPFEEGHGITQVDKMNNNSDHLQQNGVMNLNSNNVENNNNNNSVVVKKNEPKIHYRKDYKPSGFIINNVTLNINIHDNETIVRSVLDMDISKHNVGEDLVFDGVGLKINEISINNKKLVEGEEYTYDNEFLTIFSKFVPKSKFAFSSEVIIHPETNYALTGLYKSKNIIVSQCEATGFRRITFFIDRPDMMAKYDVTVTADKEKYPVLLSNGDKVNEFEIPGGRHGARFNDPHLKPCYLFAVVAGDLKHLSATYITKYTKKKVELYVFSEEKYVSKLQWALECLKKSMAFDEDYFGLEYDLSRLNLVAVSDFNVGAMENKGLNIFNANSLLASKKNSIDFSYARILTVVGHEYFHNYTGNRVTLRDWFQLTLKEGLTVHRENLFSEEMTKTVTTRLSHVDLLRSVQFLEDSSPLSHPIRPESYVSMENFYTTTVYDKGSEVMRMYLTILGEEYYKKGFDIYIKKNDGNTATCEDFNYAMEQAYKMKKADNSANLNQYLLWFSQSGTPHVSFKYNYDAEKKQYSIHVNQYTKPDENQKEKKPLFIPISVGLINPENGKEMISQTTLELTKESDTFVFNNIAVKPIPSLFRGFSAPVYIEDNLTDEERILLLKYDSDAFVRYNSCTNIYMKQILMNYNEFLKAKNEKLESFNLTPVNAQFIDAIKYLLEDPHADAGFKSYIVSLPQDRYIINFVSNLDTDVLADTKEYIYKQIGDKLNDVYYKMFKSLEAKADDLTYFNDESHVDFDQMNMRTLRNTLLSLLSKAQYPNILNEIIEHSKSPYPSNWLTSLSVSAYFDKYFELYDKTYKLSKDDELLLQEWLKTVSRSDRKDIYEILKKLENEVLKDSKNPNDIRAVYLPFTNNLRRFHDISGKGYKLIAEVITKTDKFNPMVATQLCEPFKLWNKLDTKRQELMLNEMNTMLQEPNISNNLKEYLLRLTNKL

inhibition, inactive:
CC(C(=O)N1CCN(C)CC1)N1C(=O)c2ccccc2C1=O (stereo unspecified) 7.24%, N/C(=N\OC(=O)CCn1cccc(C(F)(F)F)c1=O)c1ccc(Cl)cc1 -1.85%, CC(=O)Nc1ccc(S(=O)(=O)Nc2nc3ccccc3nc2Nc2ccc(O)cc2)cc1 29.4%, CCc1nnc(NS(=O)(=O)c2ccc(NC(=S)NC(=O)/C=C/c3ccc(C(C)C)cc3)cc2)s1 19.8%, CCOc1ccc(-n2c(C)cc(/C=C3/C(=N)N4C(=NC3=O)SN=C4S(C)(=O)=O)c2C)cc1 21.4%, CCCCn1nnnc1NCc1cccnc1 4.66%, O=C(CC(Cc1ccccc1)c1ccco1)NC1CCCCC1 (stereo unspecified) 3.48%, COc1cc(C(=O)NCc2cn3ccccc3n2)cc(OC)c1OC 9.74%, COc1ccc(NC(=O)C2CCCN(S(=O)(=O)c3ccc4c(c3)oc(=O)n4C)C2)cc1OC (stereo unspecified) 3.43%, CCCCCC(=O)N(O)C1CC(=O)N(c2ccccc2)C1=O (stereo unspecified) 11.5%, CC(=O)Nc1scc(C)c1-c1nc2ccccc2s1 2.48%, CCC1(CC)Cc2ccccc2C(=O)N1 2.59%, COC(=O)[C@@H]1CC[C@H](C)[C@@H](c2ccc(C)cc2)N1C(=O)c1ccc(/C=N/OC[C@@H](O)[C@H]2O[C@@H]3OC(C)(C)O[C@@H]3[C@H]2O)cc1 7.48%, O=C(NN1C(=O)/C(=C/C=C/c2ccco2)SC1=S)c1ccncc1 17.5%, Cc1ccc(CSc2nc3sc(C)c(C)c3c(=O)n2Cc2ccco2)cc1 9.77%, CC(C)C1C(C#N)=C(N)Oc2n[nH]c(-c3cccs3)c21 (stereo unspecified) 5.75%, O=c1cc(-c2ccccc2)c2ccc(O)c(CN3CCCCC3)c2o1 11.4%, COc1cccc(C2c3c(-c4ccccc4)n[nH]c3C(=O)N2c2ccc(C(=O)O)cc2)c1 (stereo unspecified) 8%, COc1cc(C(=O)Nc2ccc(S(=O)(=O)Nc3ncccn3)cc2)c([N+](=O)[O-])cc1OC 1.81%, C=CCNc1nc2ccccc2c(=O)[nH]1 7.55%, Cc1ccc(C)c(CN2CCCN(C(=O)Cn3ncc4c3-c3ccccc3OC4)C2)c1 3.24%, O=C(Nc1nc2ccccc2[nH]1)c1ccc(Br)o1 0.56%, CCOc1cc(CNc2ccccc2)cc(Br)c1OCc1ccccc1F 6.06%, Cc1ccc(C(=O)c2coc3ccc(O)c(Cl)c23)cc1 2.57%, CN(Cc1nc(-c2ccccn2)no1)S(=O)(=O)c1ccc(Cl)cc1 0.8%, COc1cccc(CNc2cnc3ccccc3c2)c1O 2.44%, CCc1ccc2[nH]c(=O)c(CN(Cc3ccccc3)Cc3nnnn3Cc3ccco3)cc2c1 13.2%, Cc1nc(CC(=O)Nc2nc(C(C)(C)C)cs2)cs1 13.3%, CCOc1cc(C)c(Cl)cc1S(=O)(=O)NCC1CCCO1 (stereo unspecified) 1.73%, CSc1ncc(Cl)c(C(=O)Nc2ccc(NC(C)=O)cc2)n1 1.65%, Brc1c(CSc2nncn2-c2ccccc2)nc2ncccn12 9.69%, O=C(CN(c1ccccc1)S(=O)(=O)c1ccccc1)NCCSc1nc2ccccc2s1 4.5%, COc1ccc(OC)c(/C=C2\SC(=S)N(Cc3cccnc3)C2=O)c1 -5.9%, CCc1ccc(S(=O)(=O)NCc2csc(C)n2)s1 9.49%, CSc1nnc(C)c(=O)n1COC(=O)COc1ccccc1 0.02%, CCOC(=O)CC1C(=O)NCCN1C(=O)c1cc2c(=O)n3ccccc3nc2s1 (stereo unspecified) -1.82%, C=CCn1c(SCC(=O)NC23CC4CC(CC(C4)C2)C3)nc2cc(C(=O)O)ccc2c1=O 2.59%, O=C(c1c(Cl)cccc1Cl)N1CCCCCC1 4.43%, CS(=O)(=O)N(CC(=O)Nc1ccccc1Cl)c1ccc(Cl)cc1 4.49%, O=C(c1nc2ccccn2c1CN1CCC(Cc2ccccc2)CC1)N1CCCC1 5.48%, Cc1nc(SCC(=O)N2c3ccccc3Sc3ccccc32)n[nH]1 4.61%, CC1=C(C(=O)Nc2ccccn2)C(c2cn(C)nc2C)C2=C(CCCC2=O)N1 (stereo unspecified) 9.42%, COc1cc(/C=C(\C#N)c2nc3ccccc3[nH]2)ccc1OC(=O)c1ccco1 7.39%, O=C(O)c1cccc2[nH]c(C(F)(F)F)nc12 9.3%, COC(=O)N/N=C/c1cc(Br)ccc1O 17.8%, O=C(NCCc1c[nH]c2ccccc12)C(=O)NCC1OCCCN1S(=O)(=O)c1ccc(F)cc1 (stereo unspecified) 4.14%, O=C(NCc1ccccc1)C1CCN(C(=O)NCc2ccccc2)CC1 17.5%, COc1ccc(-c2[nH]c(-c3ccc(C)cc3)nc2SCC(=O)NC2CCCC2)cc1 1.57%, CCCC1=NN2C(=N)/C(=C\c3ccc(SCc4ccco4)o3)C(=O)N=C2S1 20.4%, O=S(=O)(Cc1ccccc1)Nc1ccc(Br)cn1 1.35%, N#Cc1c(NC(=O)C2CCCO2)sc2c1CCCCCC2 (stereo unspecified) 3.88%, O=c1[nH]c2ccc(Cl)cc2c(-c2ccccc2)c1SC(=S)N1CCOCC1 44%

inhibition, active:
CCCCc1[nH]c(=O)c(C#N)c2c1CSC(C)(C)C2 23.7%, O=C(NC1CCCCCCC1)c1ccc2c(c1)N(Cc1ccc(F)cc1)C(=O)CS2=O (stereo unspecified) 23.5%, Cn1c(CNc2ccccc2O)nc2ccccc21 25%, CCn1c(NC(=O)c2cccs2)c(-c2cccs2)c(=O)c2ccccc21 27%
